In all, about 410,000 compounds went through this assay and about 18,000 (4.4%) were called active. Another 7% or so got no clear call; they are omitted. No stated cut-off is given here; in the data, active means activity change below about -60%; inconclusive means no clear call, values can overlap the other calls; inactive means above about -39%. For the sample, actives were picked, then their nearest neighbours and some compounds at random.
test: qHTS Assay for inhibitors of the human cytomegalovirus (HCMV); conditions: HFF cells, HCMV-luciferase reporter, 72 h; at 57.5 µM; hits give low values
Summary of the method: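 After 16 h attachment at 37C, HFF cells received test compound and HCMV-luciferase (1 PFU/cell); reporter luminescence read 72 h later, data normalized against buffer-only and known inhibitor Salinomycin.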
On the % scale 0 is the no-effect control and ±100 the full control effect.

Row | SMILES | activity change, negative = inhibition
1 | CCC1CCCCN1C(=O)Cn1c(=O)n(CCCCCC(=O)NCc2ccccc2)c(=O)c2sccc21 (centres undefined) | -18.6% (inactive)
2 | CCCC(=O)Nc1nnc(CC(=O)OCC)s1 | 69.6% (inactive)
3 | Cc1ccc2c(c1)c1c(c(=O)n(-c3ccccc3)c(=O)n1CC(=O)c1ccc(Cl)cc1)n2C | 7.77% (inactive)
4 | COc1ccc(CCNC(=O)c2nnc(CS(=O)(=O)c3ccccc3)o2)cc1OC | -33.4% (inactive)
5 | CN1CCN(Cc2nc3c(c(=O)n(C)c(=O)n3C)n2Cc2cccc3ccccc23)CC1 | -10.2% (inactive)
6 | Cc1cccc(N2CCN(C(=O)c3cc4c(=O)[nH]c5ccccc5c4n3C)CC2)c1C | -65.2% (active)
7 | CC(C)CNC(=S)NNC(=O)c1ccccc1OC(F)F | 2.34% (inactive)
8 | CCOc1ccc(S(=O)(=O)NCCSc2ccccc2)cc1 | 43.7% (inactive)
9 | C/C(CCc1ccccc1)=N\NC(=O)c1ccc(CN2CCOCC2)cc1 | -12.4% (inactive)
10 | COc1ccc(C(=O)N(Cc2ccccc2)c2ccc(C)cc2)cc1S(=O)(=O)N1CCOCC1 | -15.2% (inactive)
11 | CCc1ccccc1NC(=O)N1CCN(C(=O)c2nsc3ccccc23)CC1 | 0% (active)
12 | Cn1nccc1C(=O)NC1CCCc2c1cnn2-c1ccccc1F (centres undefined) | -80% (active)
13 | Cc1ccc(-c2noc(CSc3nnc(-c4ccc(Cl)cc4)n3C)n2)cc1 | -12.3% (inactive)
14 | C/C(=N/NS(=O)(=O)c1ccccc1)c1ccc(NC(=O)C(F)(F)F)cc1 | 0.908% (inactive)
15 | Cc1nnc(SCC(=O)N(C(C)C)C(C)C)nc1C | -39.9% (inactive)
16 | COc1ccc(OC)c(NC(=O)CN2CCCN(Cc3cc(C)ccc3C)S2(=O)=O)c1 | 0% (inactive)
17 | Cc1cccnc1C(NC(=O)C1CCN(Cc2ccc(Cl)c(Cl)c2)CC1)c1ccc(Cl)cc1 (centres undefined) | -88.1% (active)
18 | CCOC(=O)c1c(S(=O)(=O)N2CCC(C(=O)NCc3ccccc3OC)CC2)c(C)n(C)c1C | 9.09% (inactive)
19 | Cc1ccc(OCc2nc(C#N)c(N3CCCC3)o2)cc1 | -14.4% (inactive)
20 | COc1ccc(NC(C)=O)cc1NC(=O)CN1CCN(c2ccc(F)cc2)CC1 | -5.69% (inactive)
21 | Cc1c(-c2cccc(NC(=O)C(C)(C)C)c2)nc2ncccn12 | -37.8% (inactive)
22 | COc1ccccc1NC(=O)CSc1oc(-c2ccco2)nc1S(=O)(=O)c1ccc(Br)cc1 | 12.2% (inactive)
23 | CC(C)(C)OC(=O)N1CCC(c2c(C(=O)N3CCN(c4cccc(Cl)c4)CC3)cnn2-c2cccc(Cl)c2)CC1 | 26.6% (inactive)
24 | Cc1cc2c(cc1C)C(c1cccc(OC(C)C)c1)CC(=O)N2 (centres undefined) | -38.7% (inactive)

Row | SMILES | activity change, negative = inhibition
25 | O=C(Nc1c(Cl)c(C2CC2)nn1-c1ccccc1)C(Cl)(Cl)Cl | 12.3% (inactive)
26 | CCc1ccc(-n2nc(C)c3c(C)cc(=O)n(CC(=O)Nc4ccc(F)cc4C)c32)cc1 | 5.24% (inactive)
27 | O=S(=O)(c1ccc(Br)cc1)c1nc(-c2ccccc2)oc1NCc1cccnc1 | -3.8% (inactive)
28 | COc1cc(/C=C/c2ccc(/C=C/c3cc(OC)c(OC)c(OC)c3)cc2)cc(OC)c1OC | -35.4% (inactive)
29 | Cc1ccc(-c2nn(CCC(=O)Nc3ccc(Cl)c(Cl)c3)c(=O)c3ccccc23)cc1 | -16.5% (inactive)
30 | CN(C)CCNC(=O)c1cccc(-c2cnc3c(NC=O)cc(-c4cccc(C(F)(F)F)c4)cn23)c1 | -61.3% (active)
31 | CCOC(=O)N1CCN(C(=O)CSc2nc(C)nc3c2c(=O)n(C)c(=O)n3C)CC1 | -22.5% (inactive)
32 | CCCN1CCN(CCCNC(=O)Cn2nc(CC)n3c(cc4occc43)c2=O)CC1 | 35.8% (inactive)
33 | COc1cc(C=C(OC(C)=O)c2ccc3c(c2)OCO3)cc(OC)c1OC | 62.8% (inactive)
34 | Cc1ccc(C)c(C(O)c2ncc(-c3cccc4ccccc34)[nH]2)c1 (centres undefined) | 4.52% (inactive)
35 | Cc1c(NC(=O)c2c([N+](=O)[O-])cnn2C)c(=O)n(-c2ccccc2)n1C | 7.76% (inactive)
36 | CC(C)N1C(=O)N(c2ccccc2)C(C)(O)CC1(C)C (centres undefined) | -26.6% (inactive)
37 | C/C(=N\NC(=O)c1cccnc1)c1ccc(-n2ccnc2)cc1 | -16.6% (inactive)
38 | N#CCc1ccc(NC(=O)c2ccccc2C(=O)Nc2ccc(CC#N)cc2)cc1 | -72.2% (active)
39 | COCCn1c(CN2CCC(Cc3ccccc3)CC2)nc2c1c(=O)n(C)c(=O)n2C | -64.7% (active)
40 | COc1ccccc1N(C)S(=O)(=O)c1ccc(C(=O)NC2CCCCCC2)cc1 | -30.1% (inactive)
41 | O=C(CO/N=C/c1ccccc1O)NNC(=O)c1ccccc1Cl | 35% (inactive)
42 | CN(C(=O)COC(=O)CNC(=O)C12CC3CC(CC(C3)C1)C2)c1ccccc1 | 5.66% (inactive)
43 | C/C(=N\NC(=S)NC1CCCCC1)c1ccc(C)o1 | -90.6% (active)
44 | CCOc1ccc(N(CC)S(=O)(=O)N2CCCC(C(=O)NCc3ccc(SC)cc3)C2)cc1 (centres undefined) | -31% (inactive)
45 | CC(=O)c1c(C)[nH]c(C(=O)COc2ccc3c(C)cc(=O)oc3c2)c1C | -31.5% (inactive)
46 | CC(C)C(C(=O)NC(C)(C)CC(C)(C)C)N1C(=O)C(=O)c2ccccc21 (centres undefined) | 229% (inactive)
47 | Cc1ccc(Cn2c(CCCNC(=O)C3CCCCC3)nc3ccccc32)cc1 | -11.7% (inactive)
48 | COc1cc(NC(=O)CSc2nc3nc(C)c(Cc4ccc(C)cc4)c(C)n3n2)cc(OC)c1OC | 0% (inactive)

Row | SMILES | activity change, negative = inhibition
49 | Cc1nc2c(C(=O)NCc3ccc4c(c3)OCO4)c[nH]n2c(=O)c1Cc1ccccc1F | -7.59% (inactive)
50 | O=c1c2ccccc2n(Cc2cccc(Cl)c2)c(=O)n1Cc1ccccc1 | -14.5% (inactive)
51 | Cc1cc(C)n(-c2nc(SCC(=O)N3CCCC3)c3c4c(sc3n2)CCCC4)n1 | -63.6% (active)
52 | CCNC(=O)C1CCCN(C(=O)c2cc(F)ccc2C)CC1 (centres undefined) | -4.35% (inactive)
53 | COCCCNC(=O)c1cccc2c(-c3ccc(O)c(OC)c3)coc12 | 71.3% (inactive)
54 | O=S(=O)(NCC1CN(S(=O)(=O)c2ccc3c(c2)OCCO3)C1)c1c(F)cccc1F | -3.7% (inactive)
55 | COc1ccc(-c2noc(CCC(=O)N(C)c3ccccc3C)n2)cc1 | -35.9% (inactive)
56 | Cc1cccc(C(=O)NCCc2nc3ccccc3n2Cc2ccccc2Cl)c1 | 3.18% (inactive)
57 | CCN(c1ncnc2c1cnn2-c1ccc(C)cc1)C1CCCCC1 | -79.6% (active)
58 | CCN1/C(=C\c2ccc3ccccc3[n+]2CC)Sc2cc(C)ccc21 | -99.8% (active)
59 | CC(=O)Nc1c(C)nn(-c2ccccc2)c1N1CCC(C(=O)Nc2cc(Cl)ccc2C)CC1 | 54.8% (inactive)
60 | CC1CC(C)CN(CC(=O)Nc2ccc(S(N)(=O)=O)cc2)C1 (centres undefined) | -88.1% (active)
61 | CC1(C)OC(=O)C2=C(CC(CCc3ccccc3)OC2c2ccc(Cl)cc2)O1 (centres undefined) | 7.29% (inactive)
62 | CCOc1cc(C(=O)Nc2nnc3n2CCS3)cc(OCC)c1OCC | -4.78% (inactive)
63 | CCc1nc2cccnc2n1-c1ccc(CC(=O)Nc2c(C)cccc2C)cc1 | 0% (inactive)
64 | CC(C)COP(=O)(c1ccc(N(C)C)cc1)C(Nc1ccccc1)c1cccnc1 (centres undefined) | -101% (active)
65 | O=C(CSC1c2ccccc2-c2ccccc21)N/N=C/c1ccccc1 | 35.4% (inactive)
66 | Cc1ccc(N(Cc2cc(=O)[nH]c3ccccc23)C(=O)CCl)cc1 | -101% (active)
67 | COc1cc(Cl)c(C)cc1NC(=O)COC(=O)c1cc(SC)ccc1Cl | 4.92% (inactive)
68 | O=C(N/C(=C\c1ccc([N+](=O)[O-])cc1)C(=O)N1CCCCC1)c1ccco1 | -3.57% (inactive)
69 | Cc1ccc(C(CC(=O)O)Nc2nc(N3CCCCC3)nc(N3CCCCC3)n2)cc1 (centres undefined) | -10.1% (inactive)
70 | C/C(=N\NC(=O)COc1c(C)cccc1C)c1cccs1 | -1.76% (inactive)
71 | NC(=O)c1sc2nc3c(c(-c4ccccc4)c2c1N)CCC3 | -93.9% (active)
72 | O=C(NNC(=O)c1ccco1)Nc1ccccc1 | -62% (active)

Row | SMILES | activity change, negative = inhibition
73 | COc1ccc(Cn2c(=O)c3oc4ccccc4c3n(CC(=O)Nc3ccc(F)cc3F)c2=O)cc1 | 6.84% (inactive)
74 | COC(=O)c1cccc(Cn2nnc3sc4c(c3c2=O)CCC(C(C)(C)C)C4)c1 (centres undefined) | 27.6% (inactive)
75 | O=c1c(-c2ccc3c(c2)OCCO3)c(C(F)(F)F)oc2cc(O)cc(O)c12 | -90.6% (active)
76 | O=C1Nc2cc(C(=O)N3CCC(N4CCCCC4)CC3)ccc2S/C1=C\c1ccccc1 | -88% (active)
77 | Cn1nnnc1SCCNCc1ccc(Cl)c(Cl)c1 | 6.59% (inactive)
78 | CCOc1cc(C(C(=O)NCC2CCCO2)N(C(=O)Cn2nnc3ccccc32)c2cccc(OC)c2)ccc1O (centres undefined) | -8.64% (inactive)
79 | CCOc1cc2[nH]c(=S)n(CCCN3CCCC3=O)c(=O)c2cc1OCC | -13% (inactive)
80 | CCOC(=O)c1[nH]c(C)c(CCC(=O)N2CCN(c3ccccc3)CC2)c1C | -11% (inactive)
81 | CC(C)c1ccc(NS(=O)(=O)c2ccc3[nH]cc(C(=O)NC4CCCC4)c(=O)c3c2)cc1 | 9.04% (inactive)
82 | CNC(=O)/C(=C\C=C\c1ccccc1)NC(=O)c1ccc([N+](=O)[O-])cc1 | 45.3% (inactive)
83 | Cc1c(Cl)cccc1NC(=O)Cn1cc(C(=O)c2cccs2)c2ccccc21 | -95.6% (active)
84 | CN(Cc1cccs1)C(=O)Cc1c[nH]c2ccccc12 | 26% (inactive)
85 | CCOC(=O)c1ccccc1NC(=O)CCc1c(C)nc2c(c1C)c(=O)n(C)c(=O)n2C | 5.18% (inactive)
86 | CCCN(CCC)CCCNC(=O)Cn1cc2c(n1)-c1c(oc(C(=O)N3CCCC3)c1C)CC2 | -39.7% (inactive)
87 | Cc1ccccc1S(=O)(=O)N[C@H]1CC[C@@]23CCCN2C(=O)CCC[C@H]3[C@H]1C | -19.4% (inactive)
88 | COc1ccc(CCNC(=O)c2cc(=O)c3c(C)cc(C)cc3o2)cc1OC | -6.54% (inactive)
89 | Cc1ccc(-n2ncc3c(=O)n(Cc4cccc(C(F)(F)F)c4)cnc32)cc1C | 1.72% (inactive)
90 | Cc1ccccc1CS(=O)(=O)CC1Nc2ccc(C(=O)NCc3ccc(Cl)cc3)cc2NC1=O (centres undefined) | 2.23% (inactive)
91 | O=C1CSC(=O)N1CCOCCN1C(=O)CSC1=O | 11.3% (inactive)
92 | COc1ccccc1OC(=O)c1ccc(C)c(S(=O)(=O)N2CCOCC2)c1 | 2.56% (inactive)
93 | O=C(NC1CC(=O)N(c2ccc(F)cc2)C1)C1CCCCC1 (centres undefined) | 31.9% (inactive)
94 | COc1cc(NC(=O)c2ccccc2NS(=O)(=O)c2ccc(Cl)s2)cc(OC)c1 | -99.7% (active)

From PubChem BioAssay AID1259415 (National Center for Advancing Translational Sciences (NCATS), 2018)
